Bioassay records as filed in PubChem.
Only some compounds are listed: those with a hit (about 0.98% of all), similar ones and a draw of the others.
Cardiac RTF inh: cardiac RTF calcium sensitivity inhibitors, primary screen, biochemical, IANBD-TnC fluorescence, EC70 calcium; IANBD-labeled cardiac RTF, Ca2+ fluorescence; inhibition, % at 7.15 µM; 0.12% of 340,000 active; AID 493244, 2011;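 active means inhibition above the mean inhibition of all tested compounds plus 3 SD, cut at about 17% in these data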;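 further: assay run at fixed EC70 calcium of 1.6 mM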
RTF Ca sens act: cardiac RTF calcium sensitivity activators, primary screen, biochemical, IANBD-TnC fluorescence, EC20 calcium | Troponin I, cardiac muscle (Homo sapiens) + Troponin T, cardiac muscle (Homo sapiens) + … | IANBD-labeled TnC RTF fluorescence at EC20 calcium; 0% EC20 calcium, 100% full calcium | activation, % at 7.2 µM | 0.24% of 340,000 active | AID 493008, 2010;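 active means activation above the mean over all tested compounds plus 3 SD, cut at about 30% in these data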;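 further: rise in fluorescence read as greater calcium sensitivity of cardiac thin filaments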
LANA DNA inh: inhibitors of KSHV C-LANA binding to DNA, primary screen, biochemical, fluorescence polarization, FAM-LBS DNA, MBP-C-LANA, single point; AID 504423, 2011; inhibition, % at 9 µM; 0.078% of 340,000 active;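 active means highest replicate inhibition at or above 60% at 9 µM, even if other replicates fall short; inactive means all replicates below 60% inhibition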
LANA-H2B inh: blockers of LANA interaction with H2A/H2B – biochemical, FP readout, HTS, primary screen. cell-free LANA-H2A/H2B peptide, fluorescence polarization. inhibition, % (no concentration beside the values). 0.6% of 320,000 active. AID 2629, 2010; in the data active means inhibition mostly above about 10%, no sharp cut-off; inactive means mostly below about 6.7%
Keap1 Nrf2 FP: Keap1-Nrf2 protein-protein interaction inhibitors, primary screen, biochemical, fluorescence polarization, single point; AID 504523, 2011; Keap1 Kelch-Nrf2 peptide fluorescence polarization, 1536-well; 0.15% of 340,000 active; inhibition, % at 9.4 µM; in the data active means inhibition above about 12%;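 further: human Keap1 Kelch domain with fluorescein labeled Nrf2 9mer peptide probe; higher means more block of Keap1 binding to Nrf2 peptide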
Target sequence (Q14145 whole entry, looked up, the tested form may be a part): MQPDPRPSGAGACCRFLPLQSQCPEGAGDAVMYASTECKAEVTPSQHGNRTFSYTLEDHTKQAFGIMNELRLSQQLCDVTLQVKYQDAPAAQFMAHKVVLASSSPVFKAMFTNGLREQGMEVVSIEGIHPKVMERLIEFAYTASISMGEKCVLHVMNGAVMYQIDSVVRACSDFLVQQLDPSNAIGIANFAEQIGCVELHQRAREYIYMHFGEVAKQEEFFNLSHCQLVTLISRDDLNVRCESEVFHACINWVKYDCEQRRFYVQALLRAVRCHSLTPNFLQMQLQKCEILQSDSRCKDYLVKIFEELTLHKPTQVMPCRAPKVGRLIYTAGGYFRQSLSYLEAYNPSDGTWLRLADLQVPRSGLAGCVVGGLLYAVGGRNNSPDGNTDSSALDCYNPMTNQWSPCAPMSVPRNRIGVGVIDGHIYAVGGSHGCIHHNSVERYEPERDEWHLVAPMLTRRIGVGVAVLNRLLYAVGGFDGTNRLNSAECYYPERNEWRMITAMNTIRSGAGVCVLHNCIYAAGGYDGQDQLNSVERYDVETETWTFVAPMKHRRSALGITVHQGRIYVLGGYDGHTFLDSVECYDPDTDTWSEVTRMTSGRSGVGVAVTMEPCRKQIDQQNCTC
RTF Ca inh conf: cardiac RTF calcium sensitivity inhibitors, confirmation, biochemical, fluorescence readout. 8% of 360 active. reconstituted cardiac thin filaments. shares compounds with Cardiac RTF inh. AID 504635, 2011. inhibition, % at 7.15 µM; in the data active means inhibition above about 18%
Of the large screens only hits and unclear results are named; the others gave an inactive call (follow-up assays come after a bar, where shown); ! = repeats disagree.

COc1cc(OC)cc(C(=O)Nc2cccc(C(C)=O)c2)c1	none
CC(C)CC1=NN2C(=N)/C(=C\c3coc4ccccc4c3=O)C(=O)N=C2S1	RTF Ca sens act 230 (no result: LANA-H2B inh)
O=C(O)CC(O)(CC(=O)O)C(=O)O	none
O=S(=O)(NCCCCCNS(=O)(=O)c1ccccc1)c1ccccc1	LANA-H2B inh 16!
CN(C)S(=O)(=O)c1cccc(COC(=O)c2cccnc2Cl)c1	none
NNC(=O)c1ccc(COc2ccc3c(c2)CCC3)cc1	Cardiac RTF inh 17 | RTF Ca inh conf inactive
COc1ccc(-c2csc(NC(C)c3nc4cc(Cl)c(Cl)cc4n3CCCO)n2)cc1 (configuration not stated)	none
COc1cccc(C(C(=O)NC2CCCCC2)N(C(=O)c2csnn2)C2CC2)c1 (configuration not stated)	LANA-H2B inh 13
Cc1ccc(S(=O)(=O)N[C@H](C(=O)N2CCC(C(=O)N3CCC[C@H]3C(=O)O)CC2)C(C)C)cc1	none (no result: LANA-H2B inh)
CN1/C(=C\C=C2/C(=O)Oc3ccccc3C2=O)C(C)(C)c2ccccc21	none (no result: Cardiac RTF inh, RTF Ca sens act, LANA DNA inh, Keap1 Nrf2 FP)
COc1ccc(N2CC(C(=O)N3CCN(C(=O)c4ccco4)CC3)CC2=O)cc1 (configuration not stated)	none
NS(=O)(=O)c1ccc(NC(=O)c2cc(Cl)sc2Cl)cc1	none
Cc1ccc(NC(=Nc2ccc(Br)cc2)N2CCOCC2)cc1C	none
O=C1CSC(c2cccc([N+](=O)[O-])c2)N1c1c(F)cccc1F (configuration not stated)	Cardiac RTF inh 22 | RTF Ca inh conf inactive
COc1ccc(C(=O)c2ccccc2O)c(O)c1	Cardiac RTF inh 17 | RTF Ca inh conf inactive
CN(C)c1ccc(C=c2c3ccccc3n3c2c2c([n+]3C)CCCC2)cc1	none (no result: LANA-H2B inh)
COc1ccc(N(CC(=O)N/N=C/c2cc(Br)c(C)o2)S(=O)(=O)c2ccc(NC(C)=O)cc2)cc1	LANA-H2B inh 25
CCOC(=O)C1CCCN(c2c(NCCN(CC)c3ccccc3)c(=O)c2=O)C1 (configuration not stated)	none
COc1cc(C)ccc1OCc1cc(C(=O)N2CCN(C)C[C@@H]2c2ccccc2)no1	none
O=C1Nc2ccccc2Nc2ncccc21	LANA-H2B inh 15
CC(=O)N1CCC2(CC1)C(C#N)=C(N)OC1=C2C(=O)CC(C)(C)C1	none
CCN1CCN(S(=O)(=O)c2ccc(S(=O)(=O)NC3CC3)cc2)CC1	none
COc1cccc(/C(O)=C/c2nc3ccc(C(=O)NCCc4ccc(Cl)cc4)cc3[nH]c2=O)c1	RTF Ca sens act 99 (no result: LANA-H2B inh)
Cc1ccc(NC(=O)C(=O)NCc2ccncc2)cc1	none
Cc1cnc(NC2=NCCC2)s1	Cardiac RTF inh 45 | RTF Ca inh conf inactive
CCCCCCN1C=CC(=C/C=C(\C#N)C(=O)OCC)C=C1	RTF Ca sens act 141
CCN1CCN(S(=O)(=O)c2ccc(C(C)(C)C)cc2)CC1	LANA-H2B inh 13
CCc1nnc(NC(=O)OCc2ccccc2)s1	Cardiac RTF inh 17 | RTF Ca inh conf inactive
CCN(CC)S(=O)(=O)c1ccc(N/N=C/c2ccccc2OCC(=O)O)c([N+](=O)[O-])c1	Cardiac RTF inh 19 | RTF Ca inh conf inactive
Cc1nc(SCC(=O)N2CCNC2=O)c2ccccc2n1	LANA-H2B inh 21
COC(=O)[C@]1(Cc2ccccc2)N[C@H](CN(C)C(=O)C2CCCCC2)[C@@H]2C(=O)N(C)C(=O)[C@@H]21	none (no result: LANA-H2B inh)
O=C(CSc1nnc(C2CC2)n1-c1ccccc1)N1CCNC1=O	LANA-H2B inh 47, Keap1 Nrf2 FP inconclusive
CC(C)(C)C(=O)N1CCN(c2ncccc2C(F)(F)F)CC1	none
Cc1cccc(NC(=O)c2cnn(C)c2)c1C	Cardiac RTF inh 17 | RTF Ca inh conf inactive
Cc1cccc(NC(=O)CCSc2ccccn2)c1	Cardiac RTF inh 18 | RTF Ca inh conf inactive
CCOc1ccccc1N1CCN(C(=O)c2cn(CC3CCCCC3)nn2)CC1	none
CCOC(=O)C(C)C(C)=O (configuration not stated)	LANA-H2B inh 15
Cc1ccccc1NC(=O)c1sc(NC(=O)COc2ccccc2)c(C#N)c1C	Cardiac RTF inh 18 | RTF Ca inh conf inactive
Cc1nc(N2CCCCC2)c2c(C)c(C(=O)Nc3ccc4c(c3)OCCO4)sc2n1	none
CCOC(=O)CNC(=O)c1ccc(SCC)cc1	none
Cc1ccc(-n2nc(C)c3c(C)cc(=O)[nH]c32)cc1	none
CC(C)N1CCN(Cc2ccc(Sc3nncn3C)o2)CC1CCO (configuration not stated)	none
CCSc1cc(N2CCCC2)nc(-c2cccc(C)c2)n1	Cardiac RTF inh 18 | RTF Ca inh conf inactive
CCC(C)C(NC(=O)c1ccccc1)C(=O)Nc1ccc(S(=O)(=O)Nc2cc(C)nc(C)n2)cc1 (configuration not stated)	none (no result: LANA-H2B inh)
CC[C@@]1(C(=O)OC)N[C@H](CN(C)C(=O)C2CCCCC2)[C@@H]2C(=O)N(C)C(=O)[C@@H]21	LANA-H2B inh active
CC(NC(=O)CCC(=O)N1CCCCCC1)c1ccccc1 (configuration not stated)	LANA-H2B inh 14
Cc1cccc(C(=O)OCC(=O)NCCCc2ccccc2)c1O	none
CCC(C(=O)NC1CCCCC1)n1nc(C)c2c(C)n(-c3ccccc3)nc2c1=O (configuration not stated)	none
CCOC(=O)C1(Cc2ccccc2)CCN(Cc2cnc(N3CCOCC3)s2)CC1	LANA-H2B inh 52.6
Cc1ccc(NC(=O)CCCC2CCCCC2)c(O)c1	none
COc1ccc(NC(=O)C(=O)N/N=C(\C)CC(=O)Nc2ccccn2)c(OC)c1	none
Cc1cc(C(=O)NCC(=O)Nc2c(C)cccc2C)c(C)o1	LANA-H2B inh 167
O=C1C=C(c2ccc3ccccc3c2)C[C@@H](c2ccc(F)cc2)C1	LANA-H2B inh 21.3
CCOC(=O)C1CCC/C1=N\NC(=O)CN(c1cc(OC)ccc1OC)S(=O)(=O)c1ccccc1 (configuration not stated)	none
COc1ccc(CNC(=O)c2ccc(Cn3cc(Br)cn3)o2)cc1	none
CCOC(=O)C1CCCN(c2c(NCCCN(CC)c3ccccc3)c(=O)c2=O)C1 (configuration not stated)	LANA-H2B inh 17
COc1ccc(OCCCC(=O)OCC(=O)Nc2sccc2C(N)=O)cc1	none (no result: LANA-H2B inh)
COc1ccc(N2CCN(C(=O)CS(=O)Cc3nc(-c4ccc(OC)c(OC)c4)oc3C)CC2)cc1 (configuration not stated)	LANA-H2B inh 16
CCC(=O)n1nc(-c2ccc(Cl)cc2)nc1SC	none
O=C(NC1CCCCC1)c1ccc(NS(=O)(=O)c2cccc3cccnc23)cc1	none
COc1cccc(C(=O)NC2CC3CCCC(C2)N3CC(=O)Nc2ccccc2)c1 (configuration not stated)	none
Oc1cc(Nc2ccccc2)cc2cccnc12	none
CCN(CC)c1ccc(/C=C(\C#N)C(=O)NCc2ccccc2)cc1	RTF Ca sens act 36.2
